In the library only some 2.9% were active in any assay of this set; here they are far more common.
ADAM17 inh: inhibitors of human ADAM17. P78536. recombinant ADAM17, EDANS/DABCYL FRET peptide cleavage. inhibition, % at 6.95 µM. hit rate 0.83% among 370,000. AID 720648;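 active = inhibition above the mean of compounds lying between control limits plus 3 SD, set per campaign, cut at about 8.5% in these data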
PLCb3 inh: blocks human PLC-beta3 enzyme activity; hit rate 0.18% among 370,000; inhibition, % at 12.2 µM; Purified PLC-beta3, fluorogenic substrate, fluorescence; AID 720704; Q01970; in the data active = inhibition above about 11%
PLC-gamma1 inh: PLC-gamma1 (human) inhibition, primary screen; P19174; purified PLC-gamma1, fluorogenic substrate, fluorescence; inhibition, % at 12.2 µM; hit rate 0.84% among 370,000; AID 720700; in the data active = inhibition above about 9.5%
Target sequence (P19174 whole entry, looked up): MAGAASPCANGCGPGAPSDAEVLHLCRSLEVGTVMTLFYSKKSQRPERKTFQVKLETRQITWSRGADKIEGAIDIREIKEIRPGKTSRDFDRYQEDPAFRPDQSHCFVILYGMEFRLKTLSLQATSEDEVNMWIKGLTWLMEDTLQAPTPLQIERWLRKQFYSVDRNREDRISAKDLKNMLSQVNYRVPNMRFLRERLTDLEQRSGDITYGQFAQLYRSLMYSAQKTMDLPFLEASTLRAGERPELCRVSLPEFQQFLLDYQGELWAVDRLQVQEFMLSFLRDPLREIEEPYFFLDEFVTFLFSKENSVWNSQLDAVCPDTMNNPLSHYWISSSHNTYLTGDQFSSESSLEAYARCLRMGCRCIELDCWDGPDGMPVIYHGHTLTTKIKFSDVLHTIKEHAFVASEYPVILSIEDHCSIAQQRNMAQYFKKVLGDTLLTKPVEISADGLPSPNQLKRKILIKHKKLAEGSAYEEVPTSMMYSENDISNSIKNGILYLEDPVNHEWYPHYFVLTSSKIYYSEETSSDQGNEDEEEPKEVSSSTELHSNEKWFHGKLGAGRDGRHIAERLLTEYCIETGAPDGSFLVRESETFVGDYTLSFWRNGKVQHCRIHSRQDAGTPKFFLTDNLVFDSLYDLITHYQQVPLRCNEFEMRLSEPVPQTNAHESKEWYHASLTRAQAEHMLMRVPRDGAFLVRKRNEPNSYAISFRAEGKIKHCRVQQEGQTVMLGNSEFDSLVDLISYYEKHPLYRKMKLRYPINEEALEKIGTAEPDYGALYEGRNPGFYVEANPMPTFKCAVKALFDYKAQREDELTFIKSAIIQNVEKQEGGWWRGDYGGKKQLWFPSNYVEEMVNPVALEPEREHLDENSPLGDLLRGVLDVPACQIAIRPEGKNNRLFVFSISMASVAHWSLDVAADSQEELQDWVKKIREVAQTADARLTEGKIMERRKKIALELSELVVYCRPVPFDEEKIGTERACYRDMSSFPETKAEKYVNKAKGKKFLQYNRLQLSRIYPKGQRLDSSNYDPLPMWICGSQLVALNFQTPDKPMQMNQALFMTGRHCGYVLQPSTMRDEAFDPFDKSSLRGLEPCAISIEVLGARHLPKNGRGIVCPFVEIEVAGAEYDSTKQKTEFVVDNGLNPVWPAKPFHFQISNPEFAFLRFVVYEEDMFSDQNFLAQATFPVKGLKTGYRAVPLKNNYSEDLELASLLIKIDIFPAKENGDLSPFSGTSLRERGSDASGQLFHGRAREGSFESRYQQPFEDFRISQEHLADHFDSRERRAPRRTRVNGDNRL
ADAM10 inh: ADAM10 inhibition, QFRET primary screen; O14672; hit rate 0.62% among 370,000; AID 720582; recombinant ADAM10, EDANS/DABCYL FRET peptide cleavage, 3 h; inhibition, % at 7 µM;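 active = inhibition above a per-campaign cutoff equal to the mean of compounds falling between control-based bounds plus 3 SD, cut at about 20% in these data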
KLK7 zymogen act: proKLK7 (human) activation, primary screen. purified proKLK7, EDANS-DABCYL substrate fluorescence; 100% is mature enzyme control, 0% vehicle. activation, % at 7 µM. hit rate 0.9% among 370,000;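 active = activation above the mean of all tested compounds plus 3 SD, computed per campaign excluding outliers beyond control limits, cut at about 13% in these data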
KLK7 act conf: proKLK7 activation, confirmation. shares compounds with KLK7 zymogen act. purified proKLK7, EDANS-DABCYL substrate fluorescence; scaled: vehicle 0, mature enzyme 100. activation, % at 7 µM. hit rate 68% among 3,200;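 active = activation, as change over the incubation, above the mean of all tested compounds plus 3 SD, cut at about 13% in these data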
EDANS-DABCYL int: fluorescence interference counter-screen for KLK7 activators. shares compounds with KLK7 zymogen act. EDANS-DABCYL substrate fluorescence interference, no enzyme, 4 h; solvent 0%, active enzyme control 100%. activation, % at 7 µM. hit rate 80% among 3,200. AID 686952;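 active = activation above the all-compound mean plus 3 SD, ignoring values outside control-based bounds, cut at about 4.8% in these data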;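 also: value is the 4 h activation minus the activation read at time zero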
Of the large screens only hits and unclear results are named; the others gave an inactive call (follow-up assays come after a bar, where shown).

C[C@H](O)[C@@H]1C(=O)N2CCc3c([nH]c4c(-c5ccccc5)cccc34)[C@@H]2C[C@@H]1N(C)C(=O)OCc1ccccc1	none
Nc1nc2ncccc2cc1C(=O)NC1CCCCC1	KLK7 zymogen act 24 | KLK7 act conf 20 | EDANS-DABCYL int 25
O=c1[nH]c2cc3c(cc2cc1CN(Cc1nnnn1C1CCCC1)C1CCCC1)OCCO3	KLK7 zymogen act 29 | KLK7 act conf inactive | EDANS-DABCYL int inactive
Cc1ccc(C)c(N(CC(=O)Nc2ccc(-c3nc4ccc(C)cc4s3)cc2)S(C)(=O)=O)c1	KLK7 zymogen act 19.5 | KLK7 act conf inactive | EDANS-DABCYL int inactive
Cc1ccc(-c2cc(C(=O)O)c3sc(N4CCCCC4)nc3n2)cc1	KLK7 zymogen act 25 | KLK7 act conf 19 | EDANS-DABCYL int 23
O=C(COc1ccc(Cl)cc1)Nc1c(-c2cccs2)nc2ccccn12	KLK7 zymogen act 12.7 | KLK7 act conf inactive | EDANS-DABCYL int inactive
COc1ccc(OC)c(CCNC(=O)c2cccc(NC(=O)C3=C(C)OCCS3)c2)c1	none
CC(=O)c1ccc(Sc2ccccc2N)c([N+](=O)[O-])c1	KLK7 zymogen act 15 | KLK7 act conf inactive | EDANS-DABCYL int inactive
CNC(=O)C[C@H]1C(=O)N(c2ccc(OC)cc2)C[C@@H]1CSC	none
Cc1cc(C)c2nc(N3C(=O)C(O)=C(C(=O)c4ccco4)C3c3cccc(O)c3)sc2c1 (stereo not drawn)	KLK7 zymogen act 14 | KLK7 act conf 20 | EDANS-DABCYL int 22
CCOc1ccc(C(NC(=O)CC)c2c(O)ccc3ccccc23)cc1 (stereo not drawn)	none
Cc1ccc(C(=O)Oc2ccc3ccc(=O)oc3c2)cc1	KLK7 zymogen act 40.6 | KLK7 act conf 110.8 | EDANS-DABCYL int 107.4
Cc1ccc2nc(-c3ccc(NC(=O)CSc4nnc(-c5ccccc5)n4Cc4ccco4)cc3)sc2c1	KLK7 zymogen act 127.7 | KLK7 act conf 297.2 | EDANS-DABCYL int 333.1
COc1ccc(-c2ccc(C#N)c(SCC(=O)NC3CC3)n2)cc1OC	KLK7 zymogen act 17 | KLK7 act conf inactive | EDANS-DABCYL int inactive
O=C(c1cc2nc(-c3ccco3)cc(C(F)(F)F)n2n1)N1CCCCCC1	none
CCOc1ccccc1C(=O)Nc1ccc2nc(C)[nH]c(=O)c2c1	none
COc1ccccc1-c1ccc2c(c1)[C@@H]1C[C@H]3[C@@H](CN1CC2)[C@H](C)ON3C	none
CCCCNc1nc(-c2ccccc2)cc(C(F)(F)F)c1C(N)=O	KLK7 zymogen act 19 | KLK7 act conf inactive | EDANS-DABCYL int inactive
COc1cc2c(cc1OC)C(=O)CC(C)S2 (stereo not drawn)	KLK7 zymogen act 14 | KLK7 act conf 32 | EDANS-DABCYL int 26
CCC(C)NC(=O)CSc1nnc(-c2ccc(OC)c(OC)c2)c(-c2ccc(OC)c(OC)c2)n1 (stereo not drawn)	none
CCC1(C)Cc2ccccc2-c2nc(NCCO)n(-c3ccccc3)c(=O)c21 (stereo not drawn)	KLK7 zymogen act 26 | KLK7 act conf inactive | EDANS-DABCYL int inactive
CCOC(=O)c1oc2ccc(OC)cc2c1NC(=O)CN1CCN(C)CC1	KLK7 zymogen act 16 | KLK7 act conf inactive | EDANS-DABCYL int inactive
C[C@@H]1CN([C@H](C)CO)C(=O)c2cc(NC(=O)Cc3cn(C)c4ccccc34)ccc2O[C@H]1CN(C)S(=O)(=O)c1ccc(F)cc1	none
COc1ccccc1CNC(=O)CSc1n[nH]c(N)n1	none
CCOC(=O)N1CCC(NC(=O)c2ccc3c(c2)N(C)CCS3)CC1	KLK7 zymogen act 50.7 | KLK7 act conf 66.3 | EDANS-DABCYL int 72.6
O=C(NC(=S)Nc1ccccc1N1CCCCC1)c1ccc(-c2cccc([N+](=O)[O-])c2)o1	none
Cn1nnnc1Sc1ncnc2scc(-c3cnc(N)nc3)c12	none (no result: KLK7 zymogen act)
COC(=O)[C@@]1(Cc2ccc(F)cc2)[C@H]2c3cc(C(=O)N(C)C)n(Cc4ccc(OC)c(OC)c4)c3C[C@H]2CN1C(=O)c1ccccc1	none
O=C(O)c1cc2ccc(O)cc2oc1=O	KLK7 zymogen act 104 | KLK7 act conf 65 | EDANS-DABCYL int 73
COc1ccc(C(=O)Oc2ccc3ccc(=O)oc3c2)cc1OC	KLK7 zymogen act 14.0 | KLK7 act conf 196.6 | EDANS-DABCYL int 193.0
O=C1[C@@H]2Cc3c([nH]c4ccccc34)C(c3ccccc3)N2C(=O)CN1C1CCN(Cc2ccccc2)CC1 (stereo partly drawn)	none
COC(=O)c1cc(-c2ccc(C(C)=O)cc2)c(=O)n2c1CCC2	KLK7 zymogen act 39 | KLK7 act conf 72 | EDANS-DABCYL int 71
Cc1cccc[n+]1CC(=O)/C=C1\N(C)c2ccccc2C1(C)C	none
C[C@H](O)[C@@H]1C(=O)N2CCc3c([nH]c4ccccc34)[C@@H]2C[C@@H]1N(C)Cc1ccc(Cl)cc1	KLK7 zymogen act 52 | KLK7 act conf 13 | EDANS-DABCYL int 13
CCCCc1cc(=O)oc2c(CN(C)C)c(O)c(Cl)cc12	KLK7 zymogen act 67 | KLK7 act conf 65 | EDANS-DABCYL int 86
CCN1C(=O)c2cccc3c(S(=O)(=O)N4CCNCC4)ccc1c23	KLK7 zymogen act 171 | KLK7 act conf 57 | EDANS-DABCYL int 68
CN[C@H]1C[C@H]2c3[nH]c4ccccc4c3CCN2C(=O)[C@H]1[C@H](C)O	KLK7 zymogen act 28 | KLK7 act conf 14 | EDANS-DABCYL int 13
CCOC(=O)c1[nH]c2cc(OC)c(OC)cc2c1N	KLK7 zymogen act 13 | KLK7 act conf 30 | EDANS-DABCYL int 31
CCc1c(C)c2ccc(O)c(CN3CCCC3)c2oc1=O	KLK7 zymogen act 38 | KLK7 act conf 59 | EDANS-DABCYL int 63
CCCCNC(=O)C[C@H]1C[C@@]2(C(=O)OC)C(=C[C@H](C3CCCC3)O[C@@H]2C)N(CCC2=CCCCC2)C1=O	none
Cc1cc2nc(/C=C/c3nc4cc(C)c(C)cc4[nH]3)[nH]c2cc1C	none
CCN1C(=O)[C@H]2[C@@H](c3ccc(C(F)(F)F)cc3)N[C@]3(CCCN(Cc4ccc(C(F)(F)F)cc4)C3=O)[C@H]2C1=O	none
COc1cccc2[nH]c3c(Cl)ncnc3c12	KLK7 zymogen act 17 | KLK7 act conf 32 | EDANS-DABCYL int 31
CCN1C(=O)c2cccc3c(S(=O)(=O)NCc4ccco4)ccc1c23	none
O=C(O)c1cc2cccc(S(=O)(=O)N3CCCCC3)c2cc1O	KLK7 zymogen act 21 | KLK7 act conf 85 | EDANS-DABCYL int 88
COc1ccccc1N(CC(O)Cn1c2ccccc2c2ccccc21)S(=O)(=O)c1ccccc1 (stereo not drawn)	none
COc1ccc2cc(S(=O)(=O)c3ccccc3)c(=O)oc2c1	none
COC(=O)c1nn(-c2ccc3c(c2)OCO3)cc1O	KLK7 zymogen act 13 | KLK7 act conf inactive | EDANS-DABCYL int inactive
COc1cc(OC)cc(-c2c(C#Cc3ccsc3)c3cc(-c4ccc5c(c4)OCCO5)ccc3n2C)c1	none
CCOc1ccc(CCNC(=O)CS(=O)Cc2nc(-c3ccccc3C)oc2C)cc1OCC (stereo not drawn)	none
Cc1c(C)c2ccc(O)c(CN3CCN(C)CC3)c2oc1=O	KLK7 zymogen act 63 | KLK7 act conf 70 | EDANS-DABCYL int 65
C[C@@H]1ON(C)[C@H]2C[C@H]3c4[nH]c5c(-c6ccc(F)cc6)cccc5c4CCN3C(=O)[C@@H]12	none
Cc1cc(=O)oc2c3c(cc(OCC(=O)NC4CC4)c12)OC(C)(C)CC3	KLK7 zymogen act 15 | KLK7 act conf 22 | EDANS-DABCYL int 27
